{"source": "PubChem BioAssay (NCI)", "note": "“And” between values parts separate entries of the source, which are not always exact repeats. Equal values may be shown once. This is part of a sample that, as a whole, favours compounds with a hit. Of some 83,000 tested, about 20% had one in any assay.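 Results are percent growth after 48 hours of single-concentration exposure. 100 means growth as in untreated cells, lower positive values show inhibition; negative values down to -100 show cell death.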 The source made the active and inactive calls.", "data": [{"test_system": "A549/ATCC NSCLC", "assay": "NCI-60 one-dose screen, 48 h (100 = growth as untreated, 0 = no growth, -100 = all killed)", "details": "1 µM", "protocol": "(§1) Growth inhibition of the A549/ATCC human Non-Small Cell Lung tumor cell line is measured as a screen for anti-cancer activity. Cells are grown in 96 well plates and exposed to the test compound for 48 hours. Compounds are tested at a single concentration, which is 10^-5 M for most compounds. The reported endpoint is percent growth (GI% or GIPRCNT), where numbers from 0 - 100% represent growth inhibition, and numbers from -100% - 0 represent cell death. For example, a value of 40 represents 60% growth inhibition. A value of 0 means no net growth occurred over the course of the experiment. A value of -40 indicates 40% of cells at the beginning of the experiment died by the end of the experiment. A value of -100 means all cells are dead at the end of the experiment.\n(§2) NCI-60 Human Tumor Cell Lines Screen was performed using the standard one-dose NCI protocol, which is described in more detail at https://dtp.cancer.gov/discovery_development/nci-60/default.htm.\n(§3) Compounds with GIPRCNT values below 10 were considered active. Activity score was based on GIPRCNT using the following formula: […]\n(§4) Score is 0 for GIPRCNT values of 100 or above, 50 for GIPRCNT values of 0, and 100 for GIPRCNT values of -100.", "values": [{"compound": "CNC(=O)c1cc(Oc2ccc(CC(=O)Nc3cc(C(C)(C)C)nn3C)cc2)ccn1", "growth": "71.2% (inactive)"}]}, {"test_system": "A549/ATCC NSCLC", "assay": "NCI-60 one-dose screen, 48 h (100 = growth as untreated, 0 = no growth, -100 = all killed)", "details": "10 µM", "protocol": "as §1, §2, §3, §4", "values": [{"compound": "CNC(=O)c1cc(Oc2ccc(CC(=O)Nc3cc(C(C)(C)C)nn3C)cc2)ccn1", "growth": "67.2% (inactive)"}]}, {"test_system": "A549/ATCC NSCLC", "assay": "NCI-60 one-dose screen, 48 h (100 = growth as untreated, 0 = no growth, -100 = all killed)", "details": "10 µM unless noted", "protocol": "as §1, §2, §3, §4", "values": [{"compound": "CNC(=O)c1cc(Oc2ccc(NC(=O)Nc3ccc(Cl)c(C(F)(F)F)c3)cc2)ccn1", "growth": "3.89% (active) and -36.4% (active)"}, {"compound": "NC(=O)c1ccccc1OCC(O)CO", "note": "(stereo not given)", "growth": "98.1% (inactive)"}, {"compound": "CN1CCN(Cc2occc(=O)c2O)CCN(C)CCN(Cc2occc(=O)c2O)CC1", "growth": "93.2% (inactive) and 12.3% (inactive)"}, {"compound": "Clc1nc(Oc2ccccc2)nc(-c2cn(-c3ccccc3)c3ccccc23)n1", "growth": "102% (inactive)"}, {"compound": "CN(C)CCCNC1=C(Cl)C(=O)c2ccccc2C1=O", "growth": "94.3% (inactive) and 85.1% (inactive)"}, {"compound": "CCN(CC)CCCC(CNc1ccnc2cc(Cl)ccc12)c1ccc(Cl)cc1", "note": "(stereo not given)", "growth": "4.3% (active) and 61.4% (inactive)"}, {"compound": "Cc1nn(-c2ccccc2)nc1C(=O)Nc1ccccc1C(=O)NCC1CC1", "growth": "67.8% (inactive) and 38.7% (inactive)"}, {"compound": "O=c1c2ccccc2nc2n1Cc1nc3ccccc3c(=O)n1C2", "growth": "102% (inactive) and 100% (inactive)"}, {"compound": "COc1cc2c(Nc3ccc(Cl)c(Cl)c3F)ncnc2cc1OCC1C[C@@H]2CN(C)C[C@@H]2C1", "note": "(stereo not given in full)", "growth": "-92.8% (active) and 15.8% (inactive)"}, {"compound": "Cc1ccc(-c2noc(C)n2)cc1", "growth": "93.6% (inactive)"}, {"compound": "Cn1c(=O)c2[nH]c(CCCCCCCCc3nc4ccccc4[nH]3)nc2n(C)c1=O", "growth": "67.4% (inactive) and 70.1% (inactive)"}, {"compound": "CN(C)c1ccc(C(=C2C=CC(=[N+](C)C)C=C2)c2ccccc2Cl)cc1", "growth": "-55.9% (active) and -34.5% (active)"}, {"compound": "OCc1ccccn1", "growth": "102% (inactive)"}, {"compound": "CN(C)CCC(=O)c1ccc(Cl)cc1", "growth": "109% (inactive) and 107% (inactive)"}, {"compound": "CC(O)Cn1cnc2c1c(=O)n(C)c(=O)n2C", "note": "(stereo not given)", "growth": "99.6% (inactive)"}, {"compound": "CC1=CCC2CC1C2(C)C", "note": "(stereo not given)", "growth": "94.3% (inactive) and 83.6% (inactive)"}, {"compound": "CCC(O)c1ccccc1", "note": "(stereo not given)", "growth": "104% (inactive) and 99.4% (inactive)"}, {"compound": "OC(COc1cccc2ccccc12)CN1CCN(c2ccc(Cl)cc2)CC1", "note": "(stereo not given)", "growth": "71.9% (inactive) and 88.3% (inactive)"}, {"compound": "CNC(=O)c1ccc(C)c(-n2c(C)cc(OCc3ccc(F)cc3F)c(Br)c2=O)c1", "growth": "63.4% (inactive) and 63.2% (inactive)"}, {"compound": "CN(C)c1ccc(/C=C(\\C#N)c2ccccc2)cc1", "growth": "24.3% (inactive) and 31.2% (inactive) and 24.9% (inactive)"}, {"compound": "O=[N+]([O-])c1ccc(-n2[nH]nnc2=S)cc1", "growth": "102% (inactive)"}, {"compound": "O[C@H](c1cc(C(F)(F)F)nc2c(C(F)(F)F)cccc12)[C@@H]1CCCCN1", "growth": "56.9% (inactive) and 67.1% (inactive)"}, {"compound": "CC(C)(C)c1ccc(O)c(CNC2CCCCC2)c1", "growth": "99.2% (inactive) and 84.7% (inactive)"}, {"compound": "CCCCCN(CCCCC)CC(O)c1cc2c(c3ccccc13)CCCC2", "note": "(stereo not given)", "growth": "71.1% (inactive) and 59.9% (inactive)"}, {"compound": "CC1=NN(c2ccccc2)C(=O)C1C(=O)c1ccccc1", "note": "(stereo not given)", "growth": "91.5% (inactive)"}, {"compound": "COc1ccc(/C(C#N)=C/c2ccccn2)cc1", "growth": "101% (inactive) and 103% (inactive)"}, {"compound": "CCN(CC)CCCC(C)Nc1cnc(C(=O)Nc2cc(F)cc3cccnc23)cn1", "note": "(stereo not given)", "growth": "58% (inactive) and 18.9% (inactive)"}, {"compound": "CNC(=O)c1cccc(-c2ccc3c(N4CCOC[C@@H]4C)nc(N4CCOC[C@@H]4C)nc3n2)c1", "growth": "4.83% (active) and -7.57% (active)"}, {"compound": "CCN(CC)CCOc1ccc(/C=N/Nc2nc3c([nH]2)c(=O)n(C)c(=O)n3C)cc1", "growth": "104% (inactive) and 110% (inactive)"}, {"compound": "COc1cc2nc(N3CCN(C(=O)C4COc5ccccc5O4)CC3)nc(N)c2cc1OC", "note": "(stereo not given)", "growth": "102% (inactive) and 88.9% (inactive)"}, {"compound": "Cc1nn(-c2ccc(Cl)cc2)c2ncnc(N/N=C/c3ccccc3O)c12", "growth": "9.46% (active) and 12.8% (inactive)"}, {"compound": "COc1ccc(-c2ncnc3c2ncn3C/C=C/CCl)cc1", "growth": "81.2% (inactive) and 75% (inactive)"}, {"compound": "Cn1c(SSc2ccc(-c3cccnc3)n2C)ccc1-c1cccnc1", "growth": "103% (inactive)"}, {"compound": "O=C1c2ccccc2C(=O)N1/N=C/c1ccc2c(c1)OCO2", "growth": "87.7% (inactive)"}, {"compound": "O=C(O)C1C2C=CC(C2)C1C(=O)O", "note": "(stereo not given)", "growth": "93.5% (inactive) and 13.4% (inactive) and 97.7% (inactive)"}, {"compound": "COC(=O)c1nc(N)nc(C(=O)OC)c1C(=O)c1ccc(OC)cc1", "growth": "102% (inactive) and 53.6% (inactive)"}, {"compound": "O=[N+]([O-])c1ccc2nc3c4ccccc4c4ccccc4c3nc2c1", "growth": "69.1% (inactive)"}]}, {"test_system": "A549/ATCC NSCLC", "assay": "NCI-60 one-dose screen, 48 h (100 = growth as untreated, 0 = no growth, -100 = all killed)", "details": "30 µM", "protocol": "as §1, §2, §3, §4", "values": [{"compound": "CNC(=O)c1cc(Oc2ccc(CC(=O)Nc3cc(C(C)(C)C)nn3C)cc2)ccn1", "growth": "80.8% (inactive)"}]}]}
